Experimental data from PubChem BioAssay AID588692 (Broad Institute, 2011).
Screen size: about 360,000 compounds; about 830 (0.23%) were called active.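 How the source made its calls: active means mean luciferase reporter signal, scaled so untreated is 0 and the glycosylation-blocking control 100, at or above a set limit in every replicate; inconclusive means mean reaches the limit but not every replicate does; inactive means mean below the limit.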 The sample as a whole holds a higher share of actives than the screen did.

assay: D54 reporter luminescence gain compounds – D54 ERlucT cells, set 2, N-linked glycosylation inhibitor project, primary screen (AID 588692); conditions: D54 ERlucT glycosylation luciferase reporter, 24 h; at 12.5 µM; hits give high values; percent of 100 nM tunicamycin response;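 further: luciferase carries N-glycosylation sites so blocking glycosylation raises the light; 0% = median of neutral control wells and 100% = median of 100 nM tunicamycin wells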

SMILES | reporter increase
Cc1ccc(C)c(NC(=O)C2Cc3ccccc3CN2C(=O)OCc2ccccc2)c1 (centres undefined) | -1.83% (inactive)
CCN1C(=O)CS/C1=N\c1nccs1 | 0.352% (inactive)
O=c1c2cc(-c3ccccc3)sc2nc2n1N=C(c1cccs1)CS2 | -9.8% (inactive)
OCc1ccc(-c2ccccc2)c(-c2ccccc2)c1 | 2.12% (inactive)
CCOCCCNC(=S)N1CCC(NC(=O)C2CCCCC2)CC1 | -1.17% (inactive)
O=C(CCNS(=O)(=O)c1ccccc1)NCCSc1ccc(Br)cc1 | 2.32% (inactive)
CC(=O)NCC(=O)N(Cc1ccco1)C1(C(=O)NC2CCCC2)CCCCC1 | -0.741% (inactive)
CCOC(=O)c1cc2cc(-c3c(C(=O)OCC)oc4cc(O)cc(O)c4c3=O)ccc2o1 | -0.142% (inactive)
Cc1ccc2nc(-c3ccncc3)cc(C(=O)Nc3ccncc3)c2c1 | 29.9% (active)
O=C1c2cccc3c([N+](=O)[O-])ccc(c23)C(=O)N1CC1CCCO1 (centres undefined) | 29.4% (active)
COCCN(CCOC)S(=O)(=O)c1ccc(C(=O)Nc2nc3c(s2)CCc2ccccc2-3)cc1 | -0.048% (inactive)
Cc1cccc(C(=O)NCc2nnc(SC(C)C(=O)Nc3nnc(C)s3)n2C)c1 (centres undefined) | -0.286% (inactive)
CC(NCc1cccs1)C(=O)Nc1cc(Cl)cc(Cl)c1 (centres undefined) | 0.0655% (inactive)
O=C(O[C@H]1[C@H](Cc2ccccc2)NS(=O)(=O)[C@H]2C[C@@H]3C=C[C@]12O3)c1ccc([N+](=O)[O-])cc1 | 2.96% (inactive)
COc1cccc(OC)c1C(=O)Nc1ccc2c(c1)n(C)c(=O)n2C | 9.32% (inactive)
COc1cccc(C(NC(C)=O)c2nc(-c3cnc4ccccc4c3)cs2)c1 (centres undefined) | 1.72% (inactive)
C=CCN1C(=O)c2ccc(C(=O)N3CCC(C(=O)OCC)CC3)cc2C1=O | 0.619% (inactive)
COc1ccc2[nH]c3c(c2c1)CCN1C(=O)C(CC(=O)NCCc2ccccn2)C[C@H](C(=O)N2CCOCC2)[C@@]31C (some centres undefined) | 2.29% (inactive)
CCOC(=O)C1CCCN(Cc2nc(N)nc(Nc3ccc(C)cc3)n2)C1 (centres undefined) | 1.57% (inactive)
Cc1ccc(OCC(=O)Nc2ccc(NC(=O)c3cccs3)cc2)c(C)c1 | 79.9% (active)
Cc1cccc(N2C(=O)N3[C@H](c4ccc(F)cc4)[C@@H]4C(=O)N(C5CCCCC5)C(=O)[C@@H]4[C@]3(Cc3ccccc3)C2=O)c1 | 78.2% (active)
O=C(NCCN1CCOCC1)c1ccccc1N1C(=O)[C@@H]2Cc3c([nH]c4ccccc34)C(c3cccc(Cl)c3)N2C1=O (some centres undefined) | 4.03% (inactive)
O=[N+]([O-])c1cc(S(=O)(=O)Nc2cccc(Cl)c2)ccc1N=Nc1c(O)[nH]c2ccccc12 | -5.47% (inactive)

SMILES | reporter increase
CN(NC(=O)C1CC(=O)N(c2ccccc2)C1)C1=NS(=O)(=O)c2ccccc21 (centres undefined) | 1.73% (inactive)
COCCCNC(=O)c1ccc(-c2c(C)noc2C)c2ccoc12 | 19.8% (inactive)
CCN(CC)CCNCC(=O)Nc1ccc(Oc2ccccc2)cc1 | 0.423% (inactive)
COc1cc(N/C=C2\CC(=O)NC(C)=C2C#N)cc(OC)c1OC | 0.911% (inactive)
Cc1cc(S(=O)(=O)c2cc3ccc(O)c(C)c3oc2=O)ccc1F | 1.14% (inactive)
CC1CCN(c2ccc(-c3ccc(NC(=O)c4ccco4)cc3)nn2)CC1 | -3.17% (inactive)
Cc1cc(F)ccc1N1CCC(N2CCN(C)C(CCO)C2)CC1 (centres undefined) | -1.14% (inactive)
Cc1cc(C)c2c(=O)n3c(nc2c1)C(CC(C)C)NC(=O)c1cc2ccccc2cc1-3 (centres undefined) | -7.33% (inactive)
CN(C)c1ccc(S(=O)(=O)NCC(=O)NCC2CCCCC2)cc1[N+](=O)[O-] | -0.935% (inactive)
Cc1ccc(C)c(NC(=O)CCC(=O)N/N=C2/CC(=O)CC(C)(C)C2)c1 | 0.203% (inactive)
Cc1ccc(S(=O)(=O)NN=C2CC(C)(C)CC(=O)C2(C)C)cc1 | -0.913% (inactive)
O=C(NCC1CCCO1)C(C(=O)c1ccccc1)n1cc(Cl)ccc1=O (centres undefined) | 1.12% (inactive)
C=CCC[C@@H](Cc1ccc(F)cc1)C(=O)OC[C@H](Cc1c[nH]c2ccccc12)NC(=O)[C@@H](CC=C)CC(=O)N(CCO)Cc1ccccc1 | -0.357% (inactive)
COC(=O)c1cccc(N(C(=O)c2ccco2)C(C(=O)NC2CCCC2)c2ccco2)c1 (centres undefined) | 1.26% (inactive)
Cc1cc(C)c2nc(SCC(=O)N(C)C3CCS(=O)(=O)C3)cc(C)c2c1 (centres undefined) | -2.35% (inactive)
CC1(C)CC(=O)C=C(NCc2ccncc2)C1 | 1.27% (inactive)
COc1ccc(-c2coc3c(C(=O)NC(C)C)cccc23)c(C)c1 | -2.53% (inactive)
COc1cccc(C(=O)N2CCC(n3nccc3NC(=O)C3CCOC3)CC2)c1 (centres undefined) | 0.842% (inactive)
Cn1c(=O)n(C)c2cc(NS(=O)(=O)c3ccc(F)cc3)ccc21 | 27.7% (active)
Cn1c(=O)n(C)c2cc(S(=O)(=O)Nc3ccc(F)cc3)ccc21 | 2.56% (inactive)
Cc1nc(-c2ccccc2)sc1-c1nnc(C2CC2)o1 | 0.986% (inactive)
C[C@@H]1C[C@@H]2O[C@H]2/C=C\C=C\C(=O)Cc2c(Cl)c(O)cc(O)c2C(=O)O1 | -14.3% (inactive)
Cc1ccc(C(=O)NCC(c2cccs2)N(C)C)cc1S(=O)(=O)N1CCOCC1 (centres undefined) | 0.45% (inactive)

SMILES | reporter increase
O=C(CCN1C(=O)C2CCCCC2C1=O)Nc1ccc(OC(F)F)cc1 (centres undefined) | 0.177% (inactive)
CSCCC(C(=O)NC1=NCCS1)N1C(=O)c2ccccc2C1=O (centres undefined) | -0.003% (inactive)
CCn1nc(C(=O)NNC(=O)C2CSC3(C)CCC(=O)N23)c2ccccc2c1=O (centres undefined) | -0.092% (inactive)
O=C1CN(C(=O)COC(=O)C2CC(=O)N(Cc3ccco3)C2)c2ccccc2N1 (centres undefined) | 1.95% (inactive)
O=C(NCN1CCN(CCO)CC1)c1cnccn1 | 1.41% (inactive)
O=C(CNCc1ccco1)Nc1cc(S(=O)(=O)N2CCOCC2)ccc1N1CCCC1 | 2.55% (inactive)
OC[C@@H]1CN(Cc2ccc3c(c2)OCO3)C[C@H](n2cnc3c(NCc4ccco4)ncnc32)O1 | -0.219% (inactive)
C=CCn1c(SCC(=O)NCC2CCCO2)nc2sc(C)c(C)c2c1=O (centres undefined) | -1.1% (inactive)
CC(=O)Nc1ccc2nc(NC(=O)CS(=O)(=O)c3ccc(F)cc3)sc2c1 | 1.57% (inactive)
Cn1c(CCN2CCN(c3ccccn3)CC2)nc2cc(NS(=O)(=O)c3ccc(F)cc3)ccc21 | -5.5% (inactive)
Cn1ccc(=Nc2ccc(NC(=O)c3ccc(N=c4ccn(C)c5ccc([N+](=O)[O-])cc45)cc3)cc2)cc1 | 32.9% (active)
NNC(=O)CNC(c1ccccc1)c1cc(Cl)ccc1NC(=O)c1ccccc1 (centres undefined) | -3.39% (inactive)
CNC(=O)C(NC(=O)c1ccccc1)=C(C)C | -0.912% (inactive)
CCOC(=O)[C@H]1[C@H]2COc3ccc(OC)cc3[C@@H]2N2C(=O)c3ccc(F)cc3NC(=O)[C@@]12C | 7.58% (inactive)
COCCCn1c(SCC(=O)Nc2oc(C)c3c(C)n[nH]c(=O)c23)nc2sc3c(c2c1=O)CCC3 | 4.94% (inactive)
CCn1c(SCC(=O)NC2CC2)nnc1-c1ccccc1OC | 1.11% (inactive)
COc1ccc(Cl)cc1NS(=O)(=O)c1cccc(C(=O)NC2CCC(O)CC2)c1 (centres undefined) | -1% (inactive)
O=[N+]([O-])c1ccc(C=Nc2ccc(Cl)cc2Cl)s1 | 36.7% (active)
N#Cc1ccc(C2=CC(=O)C[C@H](c3ccc(Cl)cc3)C2)cc1 | 1.89% (inactive)
CC/C(=N/Nc1ccccc1)c1cnnc(SC)n1 | 0.994% (inactive)
CCOc1ccc2c(=O)c(-c3ccc4c(c3)OCCCO4)c(C)oc2c1 | -1.81% (inactive)
O=C(NCCN1CCOCC1)c1cc(Sc2cccc(Cl)c2)nc2ccccc12 | -2.52% (inactive)
O=c1ccc2cc(S(=O)(=O)NCCCc3ccccc3)ccc2[nH]1 | -0.159% (inactive)

SMILES | reporter increase
Cc1cc(O)ccc1-c1cc(C(=O)NCc2cc(C(F)(F)F)cc(C(F)(F)F)c2)[nH]n1 | 1.18% (inactive)
Cc1ccc(C(=O)Nc2ccc(NC(=O)c3cccs3)cc2)c(C)c1 | 47.6% (active)
Cc1cc(C)c2nc3nc(C)cc(C)c3c(N)c2c1 | 79% (active)
O=C1[C@H]2[C@@H](c3ccc(Cl)cc3)N3C(=O)N(c4cccc(F)c4)C(=O)[C@@]3(Cc3ccccc3)[C@H]2C(=O)N1C1CCCCC1 | -1.72% (inactive)
CCCNC(=O)C1(C)CCCN(C(=O)c2cccc(OC(C)=O)c2C)C1 (centres undefined) | -0.136% (inactive)
CC(C)CCNC(=O)Cn1c(=O)oc2cc(S(=O)(=O)N3CC(C)CC(C)C3)ccc21 (centres undefined) | 114% (active)
CC[C@H](C)C(=O)N[C@H]1CCCN1C(=O)/C=C/c1ccccc1 | -0.751% (inactive)
CN(CC1CCCO1)S(=O)(=O)c1ccc(C(=O)Nc2ccc([N+](=O)[O-])cc2)cc1 (centres undefined) | -5.35% (inactive)
CC(=O)NC(Cc1ccc(F)c(F)c1)C(=O)NC1CCN(c2nnnn2-c2ccccc2)CC1 (centres undefined) | 0.485% (inactive)
CC12CN(Cc3ccccc3)CC(C)(CN(Cc3ccccc3)C1)C2=NO | -0.263% (inactive)
Cc1ccc(Nc2nc(CSc3nnc(-c4ccncc4)n3-c3ccccc3C)cs2)cc1 | -2.15% (inactive)
CCCn1nc(C(=O)Nc2ccc3nc(C)sc3c2)c2ccccc2c1=O | -5.69% (inactive)
Nc1ccc(C(=O)Nc2ccccc2N)cc1 | 69.6% (active)
Cn1c(=O)n(C)c2cc(C(=O)Nc3ccc4c(c3)OCO4)ccc21 | 70.1% (active)
COc1ccc(N2CCN(S(=O)(=O)c3cc4c5c(c3)C(C)C(=O)N5CCC4)CC2)cc1 (centres undefined) | -1.71% (inactive)
O=C(NCc1ccc2c(c1)OCO2)c1cc([N+](=O)[O-])ccc1N1CCOCC1 | 25.7% (active)
Cn1c(=O)[nH]c2c(c(C(=O)O)nn2C)c1=O | -0.816% (inactive)
CC(C)c1ccc(NC(=O)CCN2C(=O)c3ccc([N+](=O)[O-])cc3C2=O)cc1 | 1.26% (inactive)
Cc1ccc(S(=O)(=O)NC(=O)N2CCCN(Cc3ccc(F)cc3)CC2)cc1 | -2.48% (inactive)
CC[C@@]12C(=O)N(c3ccccc3)C(=O)N1[C@H](c1ccc(Br)cc1)[C@@H]1C(=O)N(C(C)(C)C)C(=O)[C@@H]12 | -1.3% (inactive)
